From PubChem BioAssay AID2284352 (EPA ToxCast)
Records with an inconclusive call do not appear. Active and inactive are the calls of the source. Rule for the calls: active = hit-call score of the fitted dose curve at least 0.9, where 1 is the maximum; inconclusive = response in the unintended direction; inactive = score below 0.9.

test system: rainbow trout Peroxisome Proliferator-activated Receptor gamma (PPARg), gene 110528708; test: ATG_rtPPARg_EcoTox2: Attagene TRANS-FACTORIAL EcoTox-2 HepG2 Assay for rainbow trout Peroxisome Proliferator-activated Receptor gamma (PPARg)
Protocol: ATG_EcoTox2 is a cell-based, multiplexed assay created by modifying the existing Attagene TRANS-FACTORIAL system to include a panel of nuclear receptors from some or all the following species: human (Homo sapiens), african clawed frog (Xenopus laevis), rainbow trout (Oncorhynchus mykiss), japanese medaka (Oryzias latipes), and zebrafish (Danio rerio). The ECOTOX2-FACTORIAL format uses HepG2, a human liver cell line, with measurements taken at 24 hours after chemical dosing in a 24-well plate. ATG_rtPPARg_EcoTox2 is one of 29 assay components calculated in the ATG_EcoTox2 assay. It is designed to make measurements of mRNA induction, a form of inducible reporter, as detected with fluorescence intensity signals by Reverse transcription polymerase chain reaction (RT-PCR) and Capillary electrophoresis technology.The assay endpoint ATG_rtPPARg_EcoTox2 was analyzed in the positive analysis fitting direction relative to DMSO as the negative control and baseline of activity. Using a type of inducible reporter, measures of mRNA for gain-of-signal activity can be used to understand the reporter gene at the transcription factor-level as they relate to the gene PPARg. Furthermore, this assay endpoint can be referred to as a primary readout, because this assay has produced multiple assay endpoints where this one serves a reporter gene function. […]
Human liver HepG2 cells are transiently transfected with multiple reporter transcription units (MRTUs) in 6-well plates using FuGene 6 reagent (Roche; 3 ml FuGene/1 mg DNA). […] A major difference between the CIS and TRANS system is that in CIS activities of endogenous TFs are measured, whereas the TRANS assay evaluates changes in activities of exogenous, chimeric NR-Gal4 proteins. […] The fragments were purified using Qiaquick PCR columns (Qiagen), analyzed on an ABI 3130xL genetic analyzer (Applied Biosystems) with peak positions identified by using a set of X-rhodamine (ROX)-labeled MapMarker1000 molecular weight standards (BioVentures). […]

Row | Compound | outcome
1 | O=C(O)C(F)(F)C(F)(F)C(F)(F)C(F)(F)C(F)(F)C(F)(F)C(F)(F)F | inactive
2 | CCCCOCN(C(=O)CCl)c1c(CC)cccc1CC | inactive
3 | O=S(=O)(O)C(F)(F)C(F)(F)C(F)(F)C(F)(F)C(F)(F)C(F)(F)F | inactive
